Screening results deposited in PubChem by The Scripps Research Institute Molecular Screening Center.
Sampled rows, rich in hits. Any-hit rate of the full collection: about 2.4%.
M1 PAM parental – nonselective calcium activators in parental CHO-K1 cells, primary screen, counter-screen for M1 PAM project, cell-based, Fluo-8 calcium fluorescence, full deck, 1536-well. activation, % at 3 µM. AID 602247, 2012. ATP EC20; 0% at ATP EC20, 100% at ATP max. 0.02% of 360,000 active;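 active = activation above the run cutoff, the mean activation of all test compounds plus 3 SD, cut at about 40% in these data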;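 also: peak over basal fluorescence ratio in a 140 s read after ATP addition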
CHRM1 agonist – human M1 muscarinic receptor agonists, primary screen, Fluo-8 calcium fluorescence, CHO-K1 cells, HTS; Muscarinic acetylcholine receptor M1 (Homo sapiens), P11229; CHO-K1 hM1, agonist mode; 0% DMSO, 100% acetylcholine EC100; activation, % at 3 µM; 0.33% of 360,000 active; AID 588814, 2011;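 active = activation above the run's mean compound activation plus 3 SD, cut at about 16% in these data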;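 also: peak over basal fluorescence ratio within a 140 s kinetic read after compound addition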
Target sequence (P11229 whole entry, looked up): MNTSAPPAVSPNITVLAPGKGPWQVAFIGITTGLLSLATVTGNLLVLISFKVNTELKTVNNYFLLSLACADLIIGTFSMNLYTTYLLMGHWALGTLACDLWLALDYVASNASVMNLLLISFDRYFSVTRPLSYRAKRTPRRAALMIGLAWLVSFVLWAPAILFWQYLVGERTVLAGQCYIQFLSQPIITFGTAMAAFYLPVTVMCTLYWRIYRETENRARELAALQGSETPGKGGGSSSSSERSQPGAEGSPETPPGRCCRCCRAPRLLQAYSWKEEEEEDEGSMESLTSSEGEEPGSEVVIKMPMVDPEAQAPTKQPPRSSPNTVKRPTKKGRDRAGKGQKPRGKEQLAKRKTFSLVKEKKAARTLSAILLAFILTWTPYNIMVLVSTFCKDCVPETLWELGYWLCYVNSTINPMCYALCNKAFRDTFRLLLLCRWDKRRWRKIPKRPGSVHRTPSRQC
CHO-K1 Ca antag – nonselective inhibitor or artifact in parental CHO-K1 cells; ATP-induced calcium, Fluo-8 fluorescence; 0.6% of 360,000 active; inhibition, % at 3 µM;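 active = inhibition above a per-plate cutoff, the plate's mean sample inhibition plus 3 SD, cut at about 24% in these data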;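 also: 0% = DMSO plus EC80 ATP and 100% = DMSO alone without ATP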
CHO-K1 Ca ag – counter-screen for M1 agonists: effect in parental CHO-K1 cells | Fluo-8 calcium fluorescence; scaled to maximal ATP response, vehicle zero | activation, % at 3 µM | 0.48% of 360,000 active | AID 602248, 2012; in the data active = activation above about 15%;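 also: untransfected CHO-K1 host cells lacking M1 receptor as counterscreen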
M1 antag – human M1 muscarinic receptor antagonists, primary screen, CHO-K1 cells, Fluo-8 calcium fluorescence, 1536-well. inhibition, % at 3 µM. CHO-K1 hM1, ACh EC80 antagonist. Muscarinic acetylcholine receptor M1 (Homo sapiens), P11229. 1.3% of 360,000 active;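 active = percent inhibition above its own plate's cutoff, namely the mean of that plate's compound wells plus 3 SD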;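 also: peak over basal fluorescence ratio during 140 s after agonist addition; 0% = ACh EC80 plus DMSO and 100% = DMSO alone without agonist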
M1 PAM – human M1 muscarinic receptor positive allosteric modulators, primary screen, CHO-K1 cells, Fluo-8 calcium fluorescence, 1536-well; 0.088% of 360,000 active; CHO-K1 hM1, ACh EC20; 0% = ACh EC20, 100% = maximal ACh; activation, % at 3 µM; in the data active = activation above about 19%, passing the limit was not always enough
* = called active by the depositor; nt = not tested or not shown.

SMILES | M1 PAM parental | CHRM1 agonist | CHO-K1 Ca antag | CHO-K1 Ca ag | M1 antag | M1 PAM
CC1CCCN(CC(=O)Nc2cc(S(=O)(=O)N3CCOCC3)ccc2N2CCCC2)C1 (stereo not drawn) | -1.6 | -8.1 | -7.0 | 0.3 | 38.0* | -20.7
COc1cc2c(cc1OC)C(C1C(=O)CCCC1=O)N(C(=O)CCl)CC2 (stereo not drawn) | 15.9 | 11.7 | -18.3 | 0.1 | -6.5 | 2.0
O=C(NCC(c1cccs1)N1CCOCC1)c1ccccc1NS(=O)(=O)c1ccc(Cl)c([N+](=O)[O-])c1 (stereo not drawn) | -7.2 | -2.5 | 22.2 | 15.6* | 21.4 | -19.6
CCCCN(C(C)=O)c1ccc2c(c1)C1CC2CCN1C(=O)OCc1ccccc1 (stereo not drawn) | -6.0 | -6.8 | 11.6 | 1.6 | 33.6* | -14.4
Cc1cc(O)c(C=Nc2cccc(Cl)c2)c(=O)o1 | 16.6 | -2.5 | 6.6 | 1.7 | -2.1 | 4.5
COc1ccc(CCNc2nc3ccccc3n3nnnc23)cc1OC | -0.2 | 0.8 | 26.7* | 2.1 | 4.7 | -4.2
Cc1ccc(NC(=O)N2CCN(C/C=C/c3ccccc3)CC2)cc1 | 11.0 | -9.6 | 0.1 | 0.1 | -10.2 | 6.3
CN(C(=O)COC(=O)CN1C(=O)c2cccc([N+](=O)[O-])c2C1=O)c1ccccc1 | 12.0 | 0.6 | -19.5 | 0.4 | -19.6 | 28.1*
O=C1CC(Sc2nnc(-c3ccccc3)o2)C(=O)N1c1ccccc1 (stereo not drawn) | 7.6 | 0.6 | 3.8 | 1.3 | -14.9 | 10.9
CNC(=O)COC(=O)CCC(=O)c1cccs1 | 17.9 | -0.4 | -14.0 | 0.8 | -10.2 | 10.9
CC1C(=O)N2CCCc3cc(S(=O)(=O)N4CCN(c5ccc(F)cc5)CC4)cc1c32 (stereo not drawn) | 15.1 | -4.5 | -10.7 | 0.6 | -8.5 | 2.8
CC(C)C(NC(=O)CCNC(=O)c1ccc([N+](=O)[O-])cc1)c1nc2ccccc2[nH]1 (stereo not drawn) | 18.2 | -4.3 | -12.4 | 0.0 | -6.4 | 8.0
Cc1cc(C)cc(C(=O)NCC(=O)OCC(=O)N2CCCC2)c1 | -5.3 | -2.0 | 6.5 | -0.1 | 13.3 | -5.7
O=C(Nc1nnc(CCN2CCCCC2)s1)c1ccccc1Cl | 10.8 | -7.2 | -4.8 | 19.6* | -14.3 | 5.0
Cc1ccc(NC(=O)COC(=O)Cc2ccc(Br)cc2)cc1S(=O)(=O)N1CCOCC1 | 14.6 | -1.5 | -19.0 | 5.2 | 35.2* | -16.1
CN(C(=O)c1cccc(NC(=O)Cc2cccc(NC(=O)C3CCCN(C(=O)c4ccccc4)C3)c2)c1)C1CC1 (stereo not drawn) | 11.3 | -2.7 | -7.9 | 0.2 | -9.4 | 5.9
Cc1cc(Nc2ccc(Cl)cc2)nc(-c2ccccc2O)n1 | 15.8 | -4.2 | -6.8 | 1.2 | -2.0 | -0.8
COc1ccc(NC(=S)N(CCCN2CCC(C)CC2)Cc2cccs2)cc1 | 9.3 | -6.4 | -18.9 | 1.5 | 0.5 | 1.0
CCCCn1nnnc1NCc1ccc(N2CCCC2)cc1 | 2.3 | -6.1 | -3.4 | -0.4 | 90.5* | -20.4
COc1cc(C2C3=C(COC3=O)Oc3cc4c(cc32)OCO4)ccc1OC(C)=O (stereo not drawn) | 15.1 | -5.4 | -14.2 | 0.6 | -3.6 | 1.0
CCC(C)NC(=O)c1ccc(CN2CCc3ccccc3C2)cc1 (stereo not drawn) | 7.1 | -8.8 | -6.0 | 0.9 | 65.5* | -25.9
Cc1ccc(S(=O)(=O)N2CCC(C(=O)OC3CCOC3=O)CC2)cc1C (stereo not drawn) | 2.0 | -4.4 | 11.4 | 2.6 | 0.7 | 3.0
Cc1ccccc1S(=O)(=O)NC(=O)C1(C)CCN1C(=O)C1CCCCC1 (stereo not drawn) | 17.5 | -1.9 | -15.5 | 0.9 | -16.4 | 10.7
CCOc1ccc(S(=O)(=O)N2CCCCC2)cc1NC(=O)CN1C(=O)NC(CC)(c2ccccc2)C1=O (stereo not drawn) | -5.2 | -1.6 | 8.6 | 3.7 | -10.9 | 5.5
OC[C@H]1O[C@@H](n2cnc3c(NCc4ccco4)ncnc32)[C@H](O)[C@@H]1O | 4.5 | 35.2* | -4.3 | -0.4 | -13.7 | -14.6
SMILES | M1 PAM parental | CHRM1 agonist | CHO-K1 Ca antag | CHO-K1 Ca ag | M1 antag | M1 PAM
NC(=O)C1CCCN(C(=O)c2ccc(NC(=O)c3cccs3)cc2)C1 (stereo not drawn) | 5.7 | -4.4 | -14.1 | 0.3 | 3.0 | 1.2
Cn1c(CCN2CCN(c3ccccc3)CC2)nc2cc(NC(=O)c3ccco3)ccc21 | 8.4 | -5.1 | -6.2 | 7.4 | 45.7* | -18.8
COc1ccccc1C(CNC(=O)COc1ccccc1C)N1CCCC1 (stereo not drawn) | -7.0 | -7.8 | 2.6 | -0.1 | 58.8* | -26.7
CSc1ccccc1NS(=O)(=O)c1ccccc1 | -7.6 | -1.8 | 25.3* | -0.4 | -3.6 | 7.5
Fc1ccc(NC(=S)Nc2ccc(F)c(Cl)c2)cc1Cl | 2.8 | 6.1 | 28.2* | 10.2 | 23.6* | -12.1
O=C(CN1CCN(Cc2ccccc2Cl)CC1)N/N=C/C=C\c1ccccc1[N+](=O)[O-] | -9.2 | -10.3 | 9.1 | 1.7 | 3.2 | 6.9
O=C(CCc1ccccc1)NC(NC(=S)Nc1ccc(Cl)cc1)C(Cl)(Cl)Cl (stereo not drawn) | 11.2 | 4.8 | 13.8 | 6.5 | 23.5* | -9.7
NC(=O)c1ccsc1NC(=O)COC(=O)Cc1cccc2ccccc12 | 6.3 | 2.0 | 28.5* | 9.4 | 40.0* | -9.7
Cc1ccc(NC(=O)Cc2nn(C)c(=O)c3ccccc23)cc1F | 1.1 | 6.1 | 7.9 | 9.8 | 10.7 | -15.4
CCN(CC)C(=O)CCNS(=O)(=O)c1ccc(C)cc1 | -3.0 | -0.4 | 28.2* | -0.1 | -4.7 | 13.7
O=C(NC(NC(=S)Nc1ccccc1Cl)C(Cl)(Cl)Cl)c1cccc(Cl)c1 (stereo not drawn) | -0.8 | 4.8 | 23.9* | 14.2 | 22.2 | -12.7
COc1c(Cl)cnn(-c2ccccc2)c1=O | 11.9 | -0.3 | 1.8 | 0.3 | 4.0 | 2.7
N#Cc1c(SCC(N)=O)nc(-c2ccccc2)c2c1CCCC2 | 20.8 | -4.3 | -11.3 | 0.1 | -1.8 | 5.2
Cc1ccc(NC(=O)COC(=O)Cc2ccccc2)cc1S(=O)(=O)N1CCOCC1 | 17.8 | -2.3 | -10.6 | 2.9 | -5.2 | 6.2
CC1(C(=O)OCC(=O)NCc2ccc(Cl)cc2)CC1(Cl)Cl (stereo not drawn) | 16.4 | -2.1 | -9.7 | 0.1 | -14.8 | 5.0
CCCN1C(=O)CC(=O)N=C1SCC(=O)Nc1ccccc1F | -0.3 | 6.3 | -12.7 | 17.9* | -0.5 | -1.9
